Data reported in PubChem BioAssay AID1159580 (chemical genetic matrix, 2015).
Out of some 5,500 compounds screened, about 2,000 (36%) were called active. Another 18% or so got no clear call; they are omitted. Rule as the data show it: active = normalized growth mostly below about 0.91 (no sharp cut-off); inconclusive = no clear call, values can overlap the other calls; inactive = mostly above about 0.92. Some of the results follow.

Test: chemical genetic growth profiling, strain panel (AID 1159580);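 also: tested at 20 µM; growth read once vehicle control cultures reached saturation at 30 °C; 1 = growth at the plate median or of vehicle wells; lower values mean less growth of the strain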
Settings: S. cerevisiae deletion strains, growth OD

Measured: normalized growth

CCN1CCC[C@H]1CNC(=O)c1cc(S(N)(=O)=O)ccc1OC
inactive: locus YAL013W, strain DEP1, active compounds read low 1.02 | locus YAL040C, strain CLN3, active compounds read low 1.07 | locus YCL061C, strain MRC1 (second series), active compounds read low 1.01 | locus YDR150W, strain NUM1, active compounds read low 1.01 | locus YDR363W, strain ESC2, active compounds read low 1.03 | locus YER002W, strain NOP16, active compounds read low 1.02 | locus YGR078C, strain PAC10, active compounds read low 1.02 | locus YGR229C, strain SMI1, active compounds read low 1.02 | locus YMR307W, strain GAS1, active compounds read low 0.997 | locus YNL128W, strain TEP1, active compounds read low 0.995 | locus YNL153C, strain GIM3, active compounds read low 1.02 | locus YNL175C, strain NOP13, active compounds read low 1 | locus YNL197C, strain WHI3, active compounds read low 1.01 | locus YNL224C, strain SQS1, active compounds read low 1.01 | locus YOR083W, strain WHI5 (second series), active compounds read low 1.01 | locus YPL055C, strain LGE1, active compounds read low 1.01
